Where a name gives a salt, the structure may show the parent alone. Unmarked numbers belong to inactive results.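 The calls were made as follows: active = AUC significantly below DMSO controls by Student t-fit with adjusted P under 0.01; inactive = not significantly reduced.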
Tested on: Haemophilus parainfluenzae
Test: growth AUC normalised to DMSO control (fraction of control); higher = less growth inhibition, active = hit call of the paper
Settings: 20 µM
In short: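 Pathogens were passaged twice under anaerobic conditions, then inoculated into pre-reduced mGAM plates at a starting OD578 of 0.01, with compound at 20 μM and 1% DMSO, and sealed with breathable membranes. For Haemophilus parainfluenzae, the medium was supplemented with hemin and NAD. OD578 was read every hour for 24 h in three biological replicates. Growth-curve AUC was calculated by the trapezoidal rule up to the exponential-to-stationary transition and normalised to DMSO controls on the same plate.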

Structure (SMILES) | growth AUC normalised to DMSO control
OC(CCN1CCCCC1)(c1ccccc1)c1ccccc1 [Pridinol methanesulfonate salt] | 0.999
Cc1cccc(C)c1NC(=O)C1CCCCN1C (centres undefined) [Mepivacaine hydrochloride] | 1.07
CN/C(=N\CCSCc1nc[nH]c1C)NC#N [Cimetidine] | 0.993
O=P(O)(O)C(Cl)(Cl)P(=O)(O)O [Clodronate disodium] | 0.965
Nc1ncn(C2OC(CO)C(O)C2O)c(=O)n1 (centres undefined) [Azacytidine-5] | 0.781
C1CCC(C(CC2CCCCN2)C2CCCCC2)CC1 (centres undefined) [Perhexiline maleate] | 0.977
COC(=O)Nc1nc2cc(Sc3ccccc3)ccc2[nH]1 [Fenbendazole] | 1.04
CC(=O)Oc1ccc(C(c2ccc(OC(C)=O)cc2)c2ccccn2)cc1 [Bisacodyl] | 1.03
NCCCC(O)(P(=O)(O)O)P(=O)(O)O [Alendronate sodium] | 1.05

Reference: the supplement of paper PMC12350171
